In PubChem BioAssay (EPA / NIEHS):
Results filed as inconclusive are left out. The source made the active and inactive calls. How the source made its calls: active means hit-call score of the fitted dose curve at least 0.9, where 1 is the maximum; inconclusive means response in the unintended direction; inactive means score below 0.9.

Legend:
[1] = target: human Raf-1 Proto-Oncogene, serine/threonine Kinase (RAF1), RAF1 (gene 5894) (UniProt P04049); assay: NVS_ENZ_hRAF1: NovaScreen (NVS) Enzymatic Assay for human Raf-1 Proto-Oncogene, serine/threonine Kinase (RAF1) (AID 2283216)
Procedure, shortened: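 Cell-free recombinant kinase with specific fluorescent substrate, product separated by electrophoretic mobility shift; read 1 h after dosing. Primary screen at 25 uM in duplicate; hits then run in concentration-response up to 50 uM, fitted as loss of signal versus DMSO.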

[2] = target: Tyrosine-protein phosphatase non-receptor type 14 (Homo sapiens) (UniProt Q15678); assay: NVS_ENZ_hPTPN14: NovaScreen (NVS) Enzymatic Assay for human Protein Tyrosine Phosphatase Non-receptor Type 14 (PTPN14) (AID 2283206)
Procedure, shortened: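 Cell-free recombinant human PTPN14 with fluorescent substrate, read 0.5 h after dosing by fluorescence and electrophoretic mobility shift separating substrate from product. Primary screen at 25 uM in duplicate; hits run to 50 uM maximum; loss of signal versus DMSO.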

[3] = target: human Protein Tyrosine Phosphatase Non-receptor Type 2 (PTPN2), PTPN2 (gene 5771) (UniProt P17706); assay: NVS_ENZ_hPTPN2: NovaScreen (NVS) Enzymatic Assay for human Protein Tyrosine Phosphatase Non-receptor Type 2 (PTPN2) (AID 2283207)
Procedure, shortened: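 Cell-free recombinant enzyme with fluorescent substrate, product separated by electrophoretic mobility shift; read 1 h after dosing. Primary screen single concentration (25 uM) in duplicate; actives followed in concentration series; loss of signal versus DMSO.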

[4] = target: human Protein Tyrosine Phosphatase Non-receptor Type 9 (PTPN9), PTPN9 (gene 5780) (UniProt P43378); assay: NVS_ENZ_hPTPN9: NovaScreen (NVS) Enzymatic Assay for human Protein Tyrosine Phosphatase Non-receptor Type 9 (PTPN9) (AID 2283209)
Procedure, shortened: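 Sf9-expressed enzyme in a cell-free assay, fluorescence read 1.33 h after dosing with mobility-shift separation of substrate and product. Tested at 25 uM in duplicate, then up to 50 uM; signal loss versus DMSO.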

[5] = target: human Protein Tyrosine Phosphatase Non-receptor Type 6 (PTPN6), PTPN6 (gene 5777) (UniProt P29350); assay: NVS_ENZ_hPTPN6: NovaScreen (NVS) Enzymatic Assay for human Protein Tyrosine Phosphatase Non-receptor Type 6 (PTPN6) (AID 2283210)
Procedure, shortened: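 Cell-free assay with recombinant PTPN6 expressed in SF9 cells, fluorescent substrate, product separated from substrate by electrophoretic mobility shift; read 1.33 hours after dosing. Primary screen in duplicate at 25 uM, actives retested in concentration series; DMSO baseline.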

[6] = target: human Protein Tyrosine Phosphatase Receptor Type B (PTPRB), PTPRB (gene 5787) (UniProt P23467); assay: NVS_ENZ_hPTPRB: NovaScreen (NVS) Enzymatic Assay for human Protein Tyrosine Phosphatase Receptor Type B (PTPRB) (AID 2283211)
Procedure, shortened: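 Recombinant human PTPRB with a fluorescent substrate, product separated by electrophoretic mobility shift; read 1 h after dosing. Primary screen in duplicate at 25 uM; actives then retested in concentration series; loss of signal versus DMSO.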

[7] = target: human Protein Tyrosine Phosphatase Receptor Type F (PTPRF), PTPRF (gene 5792) (UniProt P10586); assay: NVS_ENZ_hPTPRF: NovaScreen (NVS) Enzymatic Assay for human Protein Tyrosine Phosphatase Receptor Type F (PTPRF) (AID 2283213)
Procedure, shortened: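 Cell-free fluorescence enzyme assay with recombinant protein and substrate; product separated by electrophoretic mobility shift. Read 1 h after dosing, single 25 uM duplicate screen, then concentration-response up to 50 uM; loss of signal vs DMSO.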

[8] = target: human Protein Tyrosine Phosphatase Receptor Type M (PTPRM), PTPRM (gene 5797) (UniProt P28827); assay: NVS_ENZ_hPTPRM: NovaScreen (NVS) Enzymatic Assay for human Protein Tyrosine Phosphatase Receptor Type M (PTPRM) (AID 2283215)
Procedure, shortened: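 Cell-free recombinant PTPRM with fluorogenic substrate; product separated from substrate by electrophoretic mobility shift and read by fluorescence, 1.33 h after dosing. Primary screen single concentration (25 uM) in duplicate; actives retested in concentration series; loss of signal versus DMSO.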

[9] = target: human Rho Associated Coiled-coil Containing Protein Kinase 1 (ROCK1), ROCK1 (gene 6093) (UniProt Q13464); assay: NVS_ENZ_hROCK1: NovaScreen (NVS) Enzymatic Assay for human Rho Associated Coiled-coil Containing Protein Kinase 1 (ROCK1) (AID 2283214)
Procedure, shortened: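 Cell-free recombinant human ROCK1 activity assay; fluorescent substrate and product separated by electrophoretic mobility shift, read 1 h after dosing. Screened in duplicate at 25 uM; loss of signal versus DMSO baseline scored as inhibition.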

human Raf-1 Proto-Oncogene, serine/threonine Kinase (RAF1), RAF1 (gene 5894), sequence (P04049 whole entry, looked up): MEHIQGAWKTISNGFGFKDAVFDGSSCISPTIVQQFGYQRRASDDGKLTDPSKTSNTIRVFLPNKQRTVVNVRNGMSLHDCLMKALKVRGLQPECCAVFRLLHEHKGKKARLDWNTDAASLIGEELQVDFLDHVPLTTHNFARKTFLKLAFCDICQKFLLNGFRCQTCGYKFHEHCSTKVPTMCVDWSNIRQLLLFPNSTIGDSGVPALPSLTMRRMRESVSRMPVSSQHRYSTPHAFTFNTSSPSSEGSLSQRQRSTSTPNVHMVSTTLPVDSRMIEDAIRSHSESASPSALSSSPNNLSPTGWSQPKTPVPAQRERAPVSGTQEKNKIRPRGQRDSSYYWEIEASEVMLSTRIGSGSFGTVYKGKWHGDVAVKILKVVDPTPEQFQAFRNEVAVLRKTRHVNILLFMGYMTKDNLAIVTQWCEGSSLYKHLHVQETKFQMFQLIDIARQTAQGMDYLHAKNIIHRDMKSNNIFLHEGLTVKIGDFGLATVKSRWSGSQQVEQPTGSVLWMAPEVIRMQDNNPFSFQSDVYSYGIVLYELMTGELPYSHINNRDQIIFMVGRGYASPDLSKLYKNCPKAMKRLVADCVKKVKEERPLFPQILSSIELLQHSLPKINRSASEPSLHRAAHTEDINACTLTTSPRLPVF
Tyrosine-protein phosphatase non-receptor type 14 (Homo sapiens), sequence (Q15678 whole entry, looked up): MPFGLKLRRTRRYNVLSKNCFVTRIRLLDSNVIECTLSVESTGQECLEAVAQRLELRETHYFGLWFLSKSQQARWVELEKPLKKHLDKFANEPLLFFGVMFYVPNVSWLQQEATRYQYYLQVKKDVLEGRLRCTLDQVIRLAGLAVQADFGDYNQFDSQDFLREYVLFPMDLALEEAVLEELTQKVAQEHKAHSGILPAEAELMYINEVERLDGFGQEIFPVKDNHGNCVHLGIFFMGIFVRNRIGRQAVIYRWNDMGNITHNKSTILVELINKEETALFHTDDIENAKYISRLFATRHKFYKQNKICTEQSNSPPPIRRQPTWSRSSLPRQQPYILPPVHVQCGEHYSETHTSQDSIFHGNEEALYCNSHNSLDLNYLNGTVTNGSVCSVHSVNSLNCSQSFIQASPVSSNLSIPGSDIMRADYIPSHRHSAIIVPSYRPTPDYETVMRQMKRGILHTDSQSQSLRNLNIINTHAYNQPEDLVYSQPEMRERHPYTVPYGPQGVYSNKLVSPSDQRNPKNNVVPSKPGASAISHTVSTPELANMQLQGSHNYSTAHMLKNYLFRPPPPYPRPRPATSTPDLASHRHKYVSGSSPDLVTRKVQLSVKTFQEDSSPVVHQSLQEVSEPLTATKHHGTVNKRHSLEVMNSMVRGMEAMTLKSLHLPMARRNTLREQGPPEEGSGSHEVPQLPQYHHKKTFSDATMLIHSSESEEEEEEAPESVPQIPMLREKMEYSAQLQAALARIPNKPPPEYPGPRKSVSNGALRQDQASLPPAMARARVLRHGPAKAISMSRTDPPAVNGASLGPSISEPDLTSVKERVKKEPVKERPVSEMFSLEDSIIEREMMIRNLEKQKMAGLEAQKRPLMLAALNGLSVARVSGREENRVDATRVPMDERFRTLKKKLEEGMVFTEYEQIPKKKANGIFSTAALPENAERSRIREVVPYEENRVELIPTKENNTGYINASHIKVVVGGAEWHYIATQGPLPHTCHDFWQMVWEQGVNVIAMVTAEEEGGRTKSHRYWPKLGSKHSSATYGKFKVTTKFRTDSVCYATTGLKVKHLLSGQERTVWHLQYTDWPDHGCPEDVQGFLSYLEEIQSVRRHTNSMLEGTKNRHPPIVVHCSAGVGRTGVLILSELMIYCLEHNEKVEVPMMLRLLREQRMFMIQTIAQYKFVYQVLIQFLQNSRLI
human Protein Tyrosine Phosphatase Non-receptor Type 2 (PTPN2), PTPN2 (gene 5771), sequence (P17706 whole entry, looked up): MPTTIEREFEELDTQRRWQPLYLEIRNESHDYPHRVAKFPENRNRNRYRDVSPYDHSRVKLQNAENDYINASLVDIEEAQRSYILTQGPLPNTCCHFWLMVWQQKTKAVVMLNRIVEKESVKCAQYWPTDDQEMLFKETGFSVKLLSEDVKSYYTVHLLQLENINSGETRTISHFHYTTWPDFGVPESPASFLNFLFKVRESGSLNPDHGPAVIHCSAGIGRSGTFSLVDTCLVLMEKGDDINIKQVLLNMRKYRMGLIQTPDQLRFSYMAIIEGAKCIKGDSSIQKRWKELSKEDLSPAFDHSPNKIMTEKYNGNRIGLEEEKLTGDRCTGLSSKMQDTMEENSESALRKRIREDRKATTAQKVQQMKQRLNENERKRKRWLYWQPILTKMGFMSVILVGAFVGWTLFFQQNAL
human Protein Tyrosine Phosphatase Receptor Type B (PTPRB), PTPRB (gene 5787), sequence (P23467 whole entry, looked up): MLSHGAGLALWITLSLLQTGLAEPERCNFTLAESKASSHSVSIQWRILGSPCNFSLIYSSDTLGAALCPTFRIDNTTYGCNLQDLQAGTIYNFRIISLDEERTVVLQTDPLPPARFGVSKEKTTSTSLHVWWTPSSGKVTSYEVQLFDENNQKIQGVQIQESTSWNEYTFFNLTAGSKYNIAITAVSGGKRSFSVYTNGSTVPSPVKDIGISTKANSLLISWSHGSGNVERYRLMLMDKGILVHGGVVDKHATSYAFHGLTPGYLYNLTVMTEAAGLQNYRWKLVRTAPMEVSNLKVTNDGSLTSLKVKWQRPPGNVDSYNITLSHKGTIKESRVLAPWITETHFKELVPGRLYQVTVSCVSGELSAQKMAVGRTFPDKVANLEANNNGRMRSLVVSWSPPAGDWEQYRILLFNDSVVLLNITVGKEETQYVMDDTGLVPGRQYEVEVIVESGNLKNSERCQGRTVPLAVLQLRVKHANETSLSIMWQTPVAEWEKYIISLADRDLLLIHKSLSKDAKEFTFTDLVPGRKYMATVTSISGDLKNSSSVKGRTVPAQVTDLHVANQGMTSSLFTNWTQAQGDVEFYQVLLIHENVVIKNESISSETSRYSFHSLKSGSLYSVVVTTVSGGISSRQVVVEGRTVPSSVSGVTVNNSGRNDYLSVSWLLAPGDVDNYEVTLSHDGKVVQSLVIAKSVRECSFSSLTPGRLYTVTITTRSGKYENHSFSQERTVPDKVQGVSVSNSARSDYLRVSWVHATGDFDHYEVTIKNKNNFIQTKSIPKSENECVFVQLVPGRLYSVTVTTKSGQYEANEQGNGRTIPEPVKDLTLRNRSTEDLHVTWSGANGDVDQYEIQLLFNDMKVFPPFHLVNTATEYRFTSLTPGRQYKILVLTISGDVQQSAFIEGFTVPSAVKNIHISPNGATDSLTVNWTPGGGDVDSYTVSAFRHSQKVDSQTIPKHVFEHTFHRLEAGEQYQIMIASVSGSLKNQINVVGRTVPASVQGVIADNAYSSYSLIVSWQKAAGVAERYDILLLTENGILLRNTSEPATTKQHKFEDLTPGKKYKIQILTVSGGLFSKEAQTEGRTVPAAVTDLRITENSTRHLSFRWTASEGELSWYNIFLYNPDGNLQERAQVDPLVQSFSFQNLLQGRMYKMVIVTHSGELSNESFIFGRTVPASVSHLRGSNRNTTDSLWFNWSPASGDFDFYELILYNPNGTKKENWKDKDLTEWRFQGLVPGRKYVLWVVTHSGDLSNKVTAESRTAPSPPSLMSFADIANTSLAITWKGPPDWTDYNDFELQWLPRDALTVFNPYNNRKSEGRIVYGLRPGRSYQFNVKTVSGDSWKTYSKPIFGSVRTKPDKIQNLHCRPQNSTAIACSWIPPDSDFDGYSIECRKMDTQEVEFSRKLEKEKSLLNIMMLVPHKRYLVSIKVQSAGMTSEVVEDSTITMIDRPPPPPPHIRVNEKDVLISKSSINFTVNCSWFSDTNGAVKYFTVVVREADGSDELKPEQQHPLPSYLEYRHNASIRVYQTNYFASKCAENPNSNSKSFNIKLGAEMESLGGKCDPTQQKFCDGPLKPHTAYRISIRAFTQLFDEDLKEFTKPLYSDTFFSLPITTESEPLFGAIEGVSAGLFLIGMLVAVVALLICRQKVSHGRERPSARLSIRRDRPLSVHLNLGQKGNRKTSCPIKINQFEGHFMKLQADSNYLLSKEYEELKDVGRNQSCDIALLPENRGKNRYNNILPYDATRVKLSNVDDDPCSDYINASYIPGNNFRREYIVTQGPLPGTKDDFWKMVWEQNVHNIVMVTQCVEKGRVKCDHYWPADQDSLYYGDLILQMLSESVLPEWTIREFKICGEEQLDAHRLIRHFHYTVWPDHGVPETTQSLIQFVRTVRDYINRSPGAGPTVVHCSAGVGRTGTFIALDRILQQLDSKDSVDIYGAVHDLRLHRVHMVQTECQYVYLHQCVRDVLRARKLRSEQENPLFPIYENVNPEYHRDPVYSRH
human Protein Tyrosine Phosphatase Non-receptor Type 9 (PTPN9), PTPN9 (gene 5780), sequence (P43378 whole entry, looked up): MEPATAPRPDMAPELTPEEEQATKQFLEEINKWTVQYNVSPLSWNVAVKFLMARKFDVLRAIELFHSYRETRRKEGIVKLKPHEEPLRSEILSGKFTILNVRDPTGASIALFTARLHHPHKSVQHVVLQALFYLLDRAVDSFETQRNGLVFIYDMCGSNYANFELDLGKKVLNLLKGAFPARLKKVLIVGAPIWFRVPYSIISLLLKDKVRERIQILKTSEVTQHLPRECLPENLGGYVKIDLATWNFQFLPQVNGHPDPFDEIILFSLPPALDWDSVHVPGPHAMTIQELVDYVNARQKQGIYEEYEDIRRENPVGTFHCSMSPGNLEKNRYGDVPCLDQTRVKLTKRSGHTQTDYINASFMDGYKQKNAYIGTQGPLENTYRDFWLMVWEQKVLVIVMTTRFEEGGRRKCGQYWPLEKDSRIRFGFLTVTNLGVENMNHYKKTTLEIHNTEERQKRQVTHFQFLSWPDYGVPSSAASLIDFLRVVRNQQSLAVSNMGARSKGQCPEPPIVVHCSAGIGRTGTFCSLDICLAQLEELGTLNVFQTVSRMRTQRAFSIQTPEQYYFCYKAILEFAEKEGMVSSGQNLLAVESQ

## CNC(=O)ON=CC(C)(C)SC
[1]
  outcome: inactive

## CNC(=S)S
[2]
  outcome: inactive
[3]
  outcome: inactive
[4]
  AC50: 13.5 µM (active)
[5]
  outcome: inactive
[6]
  outcome: inactive
[7]
  AC50: 15.5 µM (active)
[8]
  outcome: inactive

## CCON=C(CC)C1=C(O)CC(c2c(C)cc(C)cc2C)CC1=O (stereo unspecified)
[1]
  outcome: inactive

## CC1COC(Cn2cncn2)(c2ccc(Oc3ccc(Cl)cc3)cc2Cl)O1 (stereo unspecified)
[9]
  outcome: inactive

## Fc1ccc(Oc2ccnc3cc(Cl)cc(Cl)c23)cc1
[1]
  AC50: 17 µM (active)
